Screening data deposited in PubChem by several laboratories.
Shown are actives, neighbours in structure and some others; about 2.4% of the full set was active somewhere.
WT yeast gro inh: growth inhibition of WT strain, primary screen, mitochondrial fusion inhibitor project, WT and mutant strains, chemical genetic; mitochondrial fusion phenotypic screen; inhibition, % at 10 µM; hit rate 2.1% among 190,000; AID 1362, 2008; in the data active = inhibition above about 58%; tested in S. cerevisiae
PERK inhibitor: block of dimerizer-induced PERK translation repression, primary screen, PERK inhibitor project, CHO PERK-DD cells, SEAP luminescence, HTS | Eukaryotic translation initiation factor 2-alpha kinase 3 (Homo sapiens), Q9NZJ5 | CHO PERK-DD fusion, SEAP luminescence translation reporter | inhibition, % at 5.6 µM | hit rate 0.17% among 220,000 | AID 1416, 2008;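 active = inhibition above the mean inhibition of all tested compounds plus 3 SD, set separately per screening campaign, cut at about 2.9% in these data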;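 note: PERK kinase domain activated by AP20187 dimerizer at 100 nM; 0% = DMSO with dimerizer and 100% = rapamycin at 8.4 µM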
Target sequence (Q9NZJ5 whole entry, looked up, the tested form may be a part): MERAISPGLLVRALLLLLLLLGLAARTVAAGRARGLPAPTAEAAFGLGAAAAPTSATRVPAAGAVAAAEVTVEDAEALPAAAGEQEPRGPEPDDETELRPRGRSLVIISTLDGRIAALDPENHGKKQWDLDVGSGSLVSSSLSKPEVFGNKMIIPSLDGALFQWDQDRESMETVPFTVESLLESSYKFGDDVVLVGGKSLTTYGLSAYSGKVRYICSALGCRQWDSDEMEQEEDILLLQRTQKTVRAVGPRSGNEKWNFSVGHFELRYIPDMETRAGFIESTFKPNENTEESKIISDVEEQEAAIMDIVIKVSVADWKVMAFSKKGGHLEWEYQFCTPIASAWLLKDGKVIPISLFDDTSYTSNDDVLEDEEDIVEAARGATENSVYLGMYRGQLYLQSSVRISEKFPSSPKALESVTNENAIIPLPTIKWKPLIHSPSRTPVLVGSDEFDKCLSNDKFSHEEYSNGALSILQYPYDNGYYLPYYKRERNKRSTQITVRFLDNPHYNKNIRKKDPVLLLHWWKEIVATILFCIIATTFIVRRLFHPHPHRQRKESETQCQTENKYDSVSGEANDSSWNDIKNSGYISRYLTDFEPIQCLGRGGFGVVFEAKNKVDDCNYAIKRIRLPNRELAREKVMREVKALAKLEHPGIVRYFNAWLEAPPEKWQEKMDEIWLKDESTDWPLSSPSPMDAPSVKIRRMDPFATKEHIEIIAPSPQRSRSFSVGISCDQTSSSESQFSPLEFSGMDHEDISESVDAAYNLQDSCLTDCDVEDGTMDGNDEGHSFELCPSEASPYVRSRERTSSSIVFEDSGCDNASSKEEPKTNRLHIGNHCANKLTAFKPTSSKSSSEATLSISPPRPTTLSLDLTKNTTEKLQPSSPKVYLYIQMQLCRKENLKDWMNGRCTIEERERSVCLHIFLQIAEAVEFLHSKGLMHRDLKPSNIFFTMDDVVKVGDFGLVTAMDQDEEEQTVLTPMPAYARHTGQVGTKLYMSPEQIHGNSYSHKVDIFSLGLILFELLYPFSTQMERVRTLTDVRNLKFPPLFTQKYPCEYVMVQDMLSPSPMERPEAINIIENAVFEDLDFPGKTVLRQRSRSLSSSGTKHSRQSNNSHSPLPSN
DTT redox prof: compounds producing H2O2 with reducing agent – biochemical, NIH compound library profiling, artefact control for MLSCN library redox annotation, primary screen; hit rate 0.03% among 200,000; activation, % at 10 µM; AID 878, 2007; DTT-dependent redox cycling H2O2, phenol red/HRP absorbance; 100% = 100 µM peroxide control, 0% = buffer;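 active = activation of at least 50% relative to the plate's high and low controls in the primary single-dose screen; inactive = activation below 50%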;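 note: compound incubated with DTT at 0.8 mM final as the reducing agent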
L929 necroptosis: inhibitors of zVAD-triggered necroptosis, primary screen, L929 cells; AID 1377, 2008; viability rescue, % at 10 µM; L929 zVAD necroptosis rescue, ATP luminescence, 24 h; with zVAD 60 µM; hit rate 0.38% among 220,000;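 active = activation, scaled between plate controls, above about 75%, limit read from the data; inactive = activation under that limit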;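 note: 0% = zVAD with DMSO and 100% = DMSO alone without zVAD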
PKD1 inh: inhibitors of human PKD1 kinase, biochemical, fluorescence polarization; Serine/threonine-protein kinase D1 (Homo sapiens), Q15139; PKD1 kinase fluorescence polarization assay; inhibition, % (no concentration beside the values); hit rate 0.056% among 200,000; AID 797, 2007; in the data active = inhibition above about 50%
TNF death inh: inhibitors of TNF-alpha triggered necroptosis, primary screen, cell-based, Jurkat FADD-/-, single concentration | hit rate 0.068% among 220,000 | Jurkat FADD-/- TNF necroptosis rescue, ATP luminescence, 24 h; 0 = TNF only, 100 = no-TNF cells | activation (protection from cell death), % at 10 µM;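 active = activation, meaning protection from cell death, of at least 50% relative to plate controls; inactive = activation below 50%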;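 note: necroptosis triggered by 40 ng/mL TNF-alpha added together with compound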
* = called active by the depositor.

Results for COc1cc(C=C(c2nc3ccccc3s2)c2nc3ccccc3s2)cc(OC)c1O ?
WT yeast gro inh: 74*; PERK inhibitor: -1; DTT redox prof: 0; L929 necroptosis: 2; PKD1 inh: -1; TNF death inh: 0

How did CCOC(=O)c1cnc2ccc(OCC)cc2c1N1CCN(c2ccccc2OC)CC1 do in these assays?
WT yeast gro inh: 79*; PERK inhibitor: -2; DTT redox prof: 0; L929 necroptosis: -1; PKD1 inh: -8; TNF death inh: -6

What do the screens show for `S=C(NCCc1ccccc1)N/N=C/C1CCCCC1`?
WT yeast gro inh: 72*; PERK inhibitor: 1; DTT redox prof: 1; L929 necroptosis: 2; PKD1 inh: -8; TNF death inh: -1

What do the screens show for `CN1C/C(=C/c2cccnc2)C(=O)/C(=C/c2cccnc2)C1`?
WT yeast gro inh: -1; PERK inhibitor: 0; DTT redox prof: 0; L929 necroptosis: -1; PKD1 inh: -6; TNF death inh: 80*

Results for Cc1ccc(Sc2ccc(CN3CCCCC3)cc2[N+](=O)[O-])cc1 ?
WT yeast gro inh: 61*; PERK inhibitor: 0; DTT redox prof: 1; L929 necroptosis: -1; PKD1 inh: 12; TNF death inh: -1

What do the screens show for `O=C(Nc1ccccc1F)c1ccc(-n2cncn2)nc1`?
WT yeast gro inh: 0; PERK inhibitor: 1; DTT redox prof: 1; L929 necroptosis: 0; PKD1 inh: -10; TNF death inh: -3

Results for O=C(c1ccc2c(c1)OCO2)N(Cc1ccco1)C1(C(=O)NC2CCCCC2)CCCCC1 ?
WT yeast gro inh: 59*; PERK inhibitor: -1; DTT redox prof: 0; L929 necroptosis: 0; PKD1 inh: 2; TNF death inh: -1

How did CCC1(c2ccc(F)cc2)NC(=O)N(CC(=O)Nc2ccc(C)c(S(=O)(=O)N3CCOCC3)c2)C1=O (stereo not drawn) do in these assays?
WT yeast gro inh: 2; PERK inhibitor: 1; DTT redox prof: -1; L929 necroptosis: 0; PKD1 inh: 0; TNF death inh: 1

How did O=c1c2ccccc2nc2n1-c1ccccc1CCC2 do in these assays?
WT yeast gro inh: 18; PERK inhibitor: 0; DTT redox prof: -4; L929 necroptosis: 0; PKD1 inh: -6; TNF death inh: -1

Results for CC(C)Cn1c(N)c(C(=O)COC(=O)c2cc(C(F)(F)F)nc3c(C(F)(F)F)cccc23)c(=O)n(C)c1=O ?
WT yeast gro inh: 61*; PERK inhibitor: 1; DTT redox prof: 0; L929 necroptosis: -1; PKD1 inh: -2; TNF death inh: -2

How did Cc1cc(NCCCn2ccnc2)n2ncc(-c3ccc(Cl)cc3)c2n1 do in these assays?
WT yeast gro inh: 64*; PERK inhibitor: -1; DTT redox prof: 0; L929 necroptosis: 72; PKD1 inh: -10; TNF death inh: -4

What do the screens show for `CC(C)Cc1csc(NC(=O)C(C)C)c1C(=O)O`?
PERK inhibitor: 0; L929 necroptosis: 1; TNF death inh: -1

How did CCc1cc(-c2n[nH]c(=S)n2-c2cccc(C)c2)cs1 do in these assays?
WT yeast gro inh: 61*; PERK inhibitor: 0; DTT redox prof: -1; L929 necroptosis: 0; PKD1 inh: 13; TNF death inh: 0

How did O=C(c1ccc(-c2ccccc2)cc1)C1CCCN(C(=O)c2ccncc2)C1 (stereo not drawn) do in these assays?
WT yeast gro inh: 28; PERK inhibitor: 0; DTT redox prof: -1; L929 necroptosis: -2; PKD1 inh: -7; TNF death inh: 0

How did COc1ccc(-n2c(SCC(=O)O)nc3sc4c(c3c2=O)CCC4)cc1 do in these assays?
WT yeast gro inh: 3; PERK inhibitor: 2; DTT redox prof: -1; L929 necroptosis: 1; PKD1 inh: -1; TNF death inh: 1

Results for O=C(O)C1CC=CCC1C(=O)NC1CCCCC1 (stereo not drawn) ?
WT yeast gro inh: -14; PERK inhibitor: 1; DTT redox prof: 0; L929 necroptosis: 7; PKD1 inh: -5; TNF death inh: 1

How did CCOc1ccccc1OCCCOc1ccc(C)cc1Br do in these assays?
WT yeast gro inh: 58*; PERK inhibitor: 1; DTT redox prof: -5; L929 necroptosis: 0; PKD1 inh: 6; TNF death inh: -3

Results for Cc1ccc(-c2sc(C(=O)NN)c(C)c2C#N)cc1 ?
PERK inhibitor: 0; L929 necroptosis: 0; TNF death inh: 1

What do the screens show for `c1ccc2c(N3CCCCC3)nnc(N3CCCCC3)c2c1`?
WT yeast gro inh: 12; PERK inhibitor: -1; DTT redox prof: 1; L929 necroptosis: -1; PKD1 inh: 5; TNF death inh: 78*

How did CCCc1cc(C(=O)Nc2cc(Br)ccc2O)no1 do in these assays?
WT yeast gro inh: 14; PERK inhibitor: 3.1*; DTT redox prof: 0; L929 necroptosis: 2; PKD1 inh: -6; TNF death inh: 2

What do the screens show for `CN(C)c1ccnc(N(Cc2ccccc2)Cc2ccccc2)c1C#N`?
WT yeast gro inh: 81*; PERK inhibitor: -2; DTT redox prof: 1; L929 necroptosis: 1; PKD1 inh: -3; TNF death inh: -1

How did O=S(=O)(c1ccc(Br)s1)N1CCN(Cc2ccc3c(c2)OCO3)CC1 do in these assays?
WT yeast gro inh: 61*; PERK inhibitor: 0; DTT redox prof: 0; L929 necroptosis: 0; PKD1 inh: -9; TNF death inh: 1

Results for CC(=O)N1CCN(c2cc(N3CCCC3)c(F)cc2[N+](=O)[O-])CC1 ?
WT yeast gro inh: 12; PERK inhibitor: -1; DTT redox prof: -2; L929 necroptosis: 1; PKD1 inh: -1; TNF death inh: -1

How did COc1cc(/C=N/Nc2ccccc2)ccc1OC(=O)c1cccs1 do in these assays?
WT yeast gro inh: 25; PERK inhibitor: 0; DTT redox prof: 1; L929 necroptosis: -1; PKD1 inh: -8; TNF death inh: 3

What do the screens show for `Cc1ccc(N2C(=O)C(F)(F)C2c2ccccc2)cc1` (stereo not drawn)?
WT yeast gro inh: 9; PERK inhibitor: 0; DTT redox prof: 0; L929 necroptosis: 0; PKD1 inh: -2; TNF death inh: 0

Results for NS(=O)(=O)c1ccc(NC(=O)COC(=O)CCc2ccc(S(=O)(=O)N3CCOCC3)cc2)cc1 ?
PERK inhibitor: 1; L929 necroptosis: 0; TNF death inh: 1

How did O=C(Nc1cccnc1)c1ccc(Cl)c(S(=O)(=O)N2CCc3ccccc32)c1 do in these assays?
WT yeast gro inh: 60*; PERK inhibitor: 1; DTT redox prof: -1; L929 necroptosis: 0; PKD1 inh: -8; TNF death inh: -8
